Source: PubChem BioAssay
Most compounds without a hit are left out; they make up all but 11% or so of the library.
USP28 block: human USP28 deubiquitinase inhibition; Q96RU2; inhibition, % at 25 µM; 47,000 compounds, 3% hits; purified USP28, Ub-rhodamine cleavage fluorescence, 30 min; AID 1645857
USP17 block: inhibitors of human USP17 deubiquitinase. A8MUK1. purified USP17, Ub-rhodamine cleavage fluorescence, 3 h. inhibition, % at 50 µM. 47,000 compounds, 6.5% hits
Target sequence (A8MUK1 whole entry, looked up): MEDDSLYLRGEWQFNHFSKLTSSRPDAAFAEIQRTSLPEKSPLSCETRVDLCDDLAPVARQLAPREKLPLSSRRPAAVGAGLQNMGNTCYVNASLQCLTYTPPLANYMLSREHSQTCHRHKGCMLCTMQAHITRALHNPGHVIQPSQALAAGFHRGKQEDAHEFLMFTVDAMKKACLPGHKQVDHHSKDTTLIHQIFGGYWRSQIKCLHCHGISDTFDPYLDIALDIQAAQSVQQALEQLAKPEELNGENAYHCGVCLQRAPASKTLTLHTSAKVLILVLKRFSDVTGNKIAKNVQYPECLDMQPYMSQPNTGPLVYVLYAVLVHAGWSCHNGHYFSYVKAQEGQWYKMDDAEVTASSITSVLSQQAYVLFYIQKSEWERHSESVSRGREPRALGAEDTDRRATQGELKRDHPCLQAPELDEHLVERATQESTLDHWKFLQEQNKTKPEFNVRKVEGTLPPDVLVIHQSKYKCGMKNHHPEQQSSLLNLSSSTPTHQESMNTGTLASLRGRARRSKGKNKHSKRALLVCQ
OTUD3 inh: blocks human OTUD3 ubiquitin-rhodamine cleavage; purified OTUD3, Ub-rhodamine fluorescence, 2 h; inhibition, % at 25 µM; 47,000 compounds, 0.7% hits
USP30 inh: human USP30 deubiquitinase inhibition | Q70CQ3 | purified USP30, Ub-rhodamine cleavage fluorescence | inhibition, % at 25 µM | 47,000 compounds, 5.3% hits
* = called active by the depositor; · = not tested or not shown. No stated cut-off is given here; in the data, active means inhibition above about 30%; inactive means the rest.

SMILES	USP28 block	USP17 block	OTUD3 inh	USP30 inh
Cc1nc(N)cc(C2CCCN2C(=O)c2ccc(-n3cccn3)nc2)n1 (configuration not stated)	2	10	15	24
Cc1noc(-c2ccc(-n3ncc(C(=O)N4CCN(c5ccccn5)CC4)c3C)nc2)n1	-11	2	0	-5
COc1ccc(C2C(C(N)=O)=C(C)Nc3nc(SCc4ccccc4)nn32)cc1 (configuration not stated)	-8	-7	0	-42
Cc1ccc(NC(=O)c2cc(-c3ccncc3)n[nH]2)c(Cl)c1	60*	64*	0	83*
O=C(CCc1c[nH]c2ccccc12)OCC(=O)c1cc2c3c(c1)CC(=O)N3CCC2	·	62*	0	·
O=C(CCn1c(=O)c2sccc2n(CC(=O)OCc2ccccc2)c1=O)NCc1ccc2c(c1)OCO2	16	30	35*	52*
COc1ccc(C(=O)NNC(=O)c2ccc(O)cc2)cc1OC	-9	-7	-6	-5
COC(=O)c1cccc(Nc2c(-c3ccc(OC)cc3)nc3cnccn23)c1	-42	-53	-36	-122
Clc1ccc(OCc2nc(-c3ccn4cnnc4c3)no2)cc1	45*	14	-91	-99
COc1ccc(-c2ccc(C#N)c(SCc3cc4c(cc3Cl)OCO4)n2)cc1	-96	43*	-45	-179
CCc1ccc(NS(=O)(=O)c2cc(-c3[nH]ncc3C(=O)N3CCCCC3)oc2C)cc1	1	22	0	41*
Cn1cccc1C(=O)NC[C@@H]1OC[C@H]2CN(Cc3ccco3)CC[C@H]21	-6	-18	-5	-18
O=C(NCc1cccnc1)c1cnn2c(C(F)(F)F)cc(-c3ccc(F)cc3)nc12	-1	36*	-3	56*
O=C(/C=C/c1ccc(OCc2ccccc2)cc1)N1CCN(C(c2ccccc2)c2ccccc2)CC1	-18	-14	-6	-27
O=C(CCCn1c(=O)c2ccccc2n(CC(=O)NCc2ccccc2Cl)c1=O)NCc1ccc2c(c1)OCO2	33*	27	26	66*
Cc1nc(NC2CC2)sc1C(=O)NC1CCCC1	-5	1	7	-49
Cc1ccc(C(=O)N2CCC(c3nc4ccc(F)cc4cc3C(N)=O)CC2)cn1	1	-8	0	1
Cc1cc2n(n1)[C@@H](C(F)(F)F)C[C@@H](C1CCN(C(=O)Cc3sc(C)nc3C)CC1)N2	-5	-22	-5	-8
COc1ccc(-c2cc(C(=O)NC3CCCCCC3)[nH]n2)cc1S(=O)(=O)N(C)C	0	51*	-14	3
O=C(Cn1ncc2ccccc21)Nc1ccc(Br)cn1	39*	5	14	-21
CC(=O)C1=C(O)[C@]2(O)C(=O)c3c(c(C)c4ccc(C)c(O)c4c3O)C[C@H]2[C@@H](N)C1=O	61*	60*	67*	-37
CCC(NS(=O)(=O)c1ccc(S(=O)(=O)N2CCOCC2)cc1)C12CC3CC(CC(C3)C1)C2 (configuration not stated)	27	14	13	33*
c1cncc(-c2cnc3sc(NC4CCCCC4)nn23)c1	12	35*	11	25
O=C(NC1CCCC1)C1CC(=O)N(c2cccc(-c3noc(-c4cccs4)n3)c2)C1 (configuration not stated)	-1	61*	0	-41
COc1ccc(S(=O)(=O)N2CCCCCC2)cc1NC(=O)c1cccc(Cl)c1	-10	·	-2	5
SMILES	USP28 block	USP17 block	OTUD3 inh	USP30 inh
COc1ccccc1/C=C(\C(=O)N1CCN(c2ccccc2F)CC1)c1ccccc1	17	6	19	19
COc1ccc(-n2ccn3c(CCC(=O)Nc4ccc(C)cc4)nnc3c2=O)cc1	-6	0	-2	-3
COc1ccccc1N1CCN(C(=O)c2nccnc2NC(=O)c2ccc(C)cc2)CC1	-14	-7	-1	-2
COCCNCc1cccc(Oc2nnnn2-c2ccccc2)c1	3	4	1	12
Cc1ccc(C(=O)NCCc2nc(-c3ccc4c(c3)OCO4)n[nH]2)cc1F	16	47*	8	69*
CN1C[C@@]23CN(C(=O)c4cnccn4)C[C@@H](C[C@@H]2S1(=O)=O)O3	18	11	20	32*
Cc1ccc(CNC(=O)c2ccc(N3C(=O)[C@@H]4Cc5ccccc5CN4C3=O)cc2)cc1	11	62*	11	49*
CCOc1ccc(N2C(=O)N(CC(=O)c3ccc(F)cc3)c3ccccc3S2(=O)=O)cc1	14	13	7	13
Cc1nc2nc(SCc3nc4ccccc4n3C)[nH]c2cc1Br	-26	53*	-47	-178
COc1ccc(CCNC(=O)c2c(N)n(-c3cccc(F)c3)c3nc4ccccc4nc23)cc1	-26	38*	-59	-102
CSc1ncn(-c2nc(N(C)C)nc(N3CCCCCC3)n2)n1	26	5	7	18
O=C1Nc2ccccc2NC12CCOCC2	-4	1	-5	-10
CC(C)(O)C#CC(c1ccccc1O)N1CCCCC1 (configuration not stated)	-20	-8	-6	-5
CCCOc1ccc(C(=O)Nc2ccc(S(=O)(=O)Nc3cc(C)nc(C)n3)cc2)cc1	45*	-3	57*	-7
NS(=O)(=O)c1ccc(CCNC(=O)CSc2nnc(-c3ccccc3F)n2CCc2ccccc2)cc1	0	-3	0	0
Cc1cc(C)c(Cn2nc(C(C)(C)C)cc2C(=O)Nc2ccc3c(c2)OCO3)c(C)c1	11	8	17	13
COc1ccc2nc(N(Cc3ccncc3)C(=O)c3ccc(C)cc3)sc2c1	-18	-37	1	-67
Cc1ccc(NC(=O)Cc2ccc(-c3ccccc3)cc2)c(C)c1	3	6	4	18
CC(=O)Nc1ccc(-n2cnc(C(=O)NC(C)c3ccccc3)c2)nc1 (configuration not stated)	10	64*	7	19
CCOC(=O)c1cc(OCC(=O)Nc2ccc(C)cc2)c2cc(Cl)ccc2n1	2	19	18	5
COCCCNC(=O)COc1c(-c2ccc(OC)cc2)oc2ccccc2c1=O	18	23	19	49*
CN1c2ccccc2C(=O)NC12CCN(C(=O)Nc1ccccc1F)CC2	11	3	10	25
Cc1ccc(C(=O)N2CCCn3c(CN4CCCCC4)nnc3C2)cc1C	0	-14	11	4
COc1ccc(C2NC3=NCN(C(C)C)CN3c3nc4ccccc4n32)cc1 (configuration not stated)	12	12	20	33*
COc1ccc(CCC(=O)Nc2ccc3c(c2)Sc2ccccc2C(=O)N3C)cc1	32*	·	16	39*
Cc1cc(OCC(=O)Nc2c(C)cccc2C)nc(N2CCCCCC2)n1	5	30*	8	9
COc1ccc(-c2cn3c4c(=O)n(C)c(=O)n(C)c4nc3n2-c2ccc(Br)cc2)cc1	-2	-3	3	-4
O=C(c1cc(C2CC2)[nH]n1)N1CCC(Cc2ccccc2)CC1	21	3	7	32*
COc1cccc(-c2noc(Cn3cnc4c(nnn4Cc4ccc(F)cc4)c3=O)n2)c1	21	0	13	0
O=C(CN1C(=O)c2ccccc2C1=O)Nc1nc(-c2ccc(Br)cc2)cs1	32*	7	9	47*
